# L3MBTL1 block = qHTS Assay for the Inhibitors of L3MBTL1; hit rate 0.66% among 230,000; Potency, µM (top dose mostly 57.1 µM), usual class: inhibitors; Lethal(3)malignant brain tumor-like protein 1 (Homo sapiens), Q9Y468; AlphaScreen L3MBTL1–H3K9me1 peptide binding; also: nearly all actives have a fitted effect of over 60% in size
#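 First, the protein-peptide complex forms for 30 min at room temperature (L3MBTL1 50 nM, biotinylated H3K9me1 peptide 75 nM). Next, compounds are pin-transferred and incubated 30 min. Finally, AlphaScreen beads are added and read after 30 min.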
# PI5P4Ka inh = qHTS for Inhibitors of phosphatidylinositol 5-phosphate 4-kinase (PI5P4K). Phosphatidylinositol 5-phosphate 4-kinase type-2 alpha (Homo sapiens), P48426. PI5P4Kalpha enzyme, ADP-Glo luminescence, 60 min; hits give low values. max response, %. hit rate 1.2% among 330,000. AID 652105, 2013; active = max response of -50% or lower; inconclusive = between -30% and -50%; inactive = -30% or higher; also: value at the top dose of about 77 µM
#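 Controls without substrate or without enzyme flank wells where PI5P4Kalpha converts substrate using 5 microM ATP (final). Incubation lasts 60 minutes at room temperature; ADP formed is read by ADP-Glo luminescence.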
# HP1b binding inh = HTS for Inhibitors of HP1-beta Chromodomain Interactions with Methylated Histone Tails; hit rate 0.56% among 390,000; AID 540317, 2011; AlphaScreen HP1-beta / biotin-H3K9me3 peptide binding; Chromobox protein homolog 1 (Homo sapiens), P83916; Potency, µM (top dose mostly 114 µM), hits mostly inhibitors; also: nearly all actives have a fitted effect of over 70% in size
#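 HP1-beta protein (50 nM final) preincubated 30 min at room temperature with biotinylated H3(1-18)K9me3 peptide (50 nM) in PBS pH 7.4, 0.01% Tween-20, then compound added for 30 min. AlphaScreen streptavidin donor/nickel chelate acceptor beads (10 ug/mL final), 30 min dark, luminescence read.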
# G9a inh = qHTS Assay for Inhibitors of Histone Lysine Methyltransferase G9a. Histone-lysine N-methyltransferase EHMT2 (Homo sapiens), Q96KQ7. G9a H3K9 monomethylation, AlphaScreen, 2 h. Potency, µM (doses to about 102 µM), usual class: inhibitors. hit rate 8.8% among 350,000. AID 504332, 2011; also: nearly all actives have a fitted effect of over 75% in size
#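 Signal arises when biotinylated H3K9 peptide, once monomethylated, bridges streptavidin donor and antibody-captured acceptor beads. Enzyme at 20 nM was preincubated 15 min with test compounds; peptide 500 nM and SAM 20 uM then reacted for 2 h.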
# BAZ2B block = qHTS Assay for Inhibitors of BAZ2B; AlphaScreen BAZ2B-H3K14Ac peptide displacement; hit rate 4.4% among 360,000; Potency, µM (doses to about 114 µM), actives largely listed as inhibitors; Bromodomain adjacent to zinc finger domain protein 2B (Homo sapiens), Q9UIF8; also: nearly all actives have a fitted effect of over 60% in size
# Target sequence (Q9UIF8 whole entry, looked up, the tested form may be a part): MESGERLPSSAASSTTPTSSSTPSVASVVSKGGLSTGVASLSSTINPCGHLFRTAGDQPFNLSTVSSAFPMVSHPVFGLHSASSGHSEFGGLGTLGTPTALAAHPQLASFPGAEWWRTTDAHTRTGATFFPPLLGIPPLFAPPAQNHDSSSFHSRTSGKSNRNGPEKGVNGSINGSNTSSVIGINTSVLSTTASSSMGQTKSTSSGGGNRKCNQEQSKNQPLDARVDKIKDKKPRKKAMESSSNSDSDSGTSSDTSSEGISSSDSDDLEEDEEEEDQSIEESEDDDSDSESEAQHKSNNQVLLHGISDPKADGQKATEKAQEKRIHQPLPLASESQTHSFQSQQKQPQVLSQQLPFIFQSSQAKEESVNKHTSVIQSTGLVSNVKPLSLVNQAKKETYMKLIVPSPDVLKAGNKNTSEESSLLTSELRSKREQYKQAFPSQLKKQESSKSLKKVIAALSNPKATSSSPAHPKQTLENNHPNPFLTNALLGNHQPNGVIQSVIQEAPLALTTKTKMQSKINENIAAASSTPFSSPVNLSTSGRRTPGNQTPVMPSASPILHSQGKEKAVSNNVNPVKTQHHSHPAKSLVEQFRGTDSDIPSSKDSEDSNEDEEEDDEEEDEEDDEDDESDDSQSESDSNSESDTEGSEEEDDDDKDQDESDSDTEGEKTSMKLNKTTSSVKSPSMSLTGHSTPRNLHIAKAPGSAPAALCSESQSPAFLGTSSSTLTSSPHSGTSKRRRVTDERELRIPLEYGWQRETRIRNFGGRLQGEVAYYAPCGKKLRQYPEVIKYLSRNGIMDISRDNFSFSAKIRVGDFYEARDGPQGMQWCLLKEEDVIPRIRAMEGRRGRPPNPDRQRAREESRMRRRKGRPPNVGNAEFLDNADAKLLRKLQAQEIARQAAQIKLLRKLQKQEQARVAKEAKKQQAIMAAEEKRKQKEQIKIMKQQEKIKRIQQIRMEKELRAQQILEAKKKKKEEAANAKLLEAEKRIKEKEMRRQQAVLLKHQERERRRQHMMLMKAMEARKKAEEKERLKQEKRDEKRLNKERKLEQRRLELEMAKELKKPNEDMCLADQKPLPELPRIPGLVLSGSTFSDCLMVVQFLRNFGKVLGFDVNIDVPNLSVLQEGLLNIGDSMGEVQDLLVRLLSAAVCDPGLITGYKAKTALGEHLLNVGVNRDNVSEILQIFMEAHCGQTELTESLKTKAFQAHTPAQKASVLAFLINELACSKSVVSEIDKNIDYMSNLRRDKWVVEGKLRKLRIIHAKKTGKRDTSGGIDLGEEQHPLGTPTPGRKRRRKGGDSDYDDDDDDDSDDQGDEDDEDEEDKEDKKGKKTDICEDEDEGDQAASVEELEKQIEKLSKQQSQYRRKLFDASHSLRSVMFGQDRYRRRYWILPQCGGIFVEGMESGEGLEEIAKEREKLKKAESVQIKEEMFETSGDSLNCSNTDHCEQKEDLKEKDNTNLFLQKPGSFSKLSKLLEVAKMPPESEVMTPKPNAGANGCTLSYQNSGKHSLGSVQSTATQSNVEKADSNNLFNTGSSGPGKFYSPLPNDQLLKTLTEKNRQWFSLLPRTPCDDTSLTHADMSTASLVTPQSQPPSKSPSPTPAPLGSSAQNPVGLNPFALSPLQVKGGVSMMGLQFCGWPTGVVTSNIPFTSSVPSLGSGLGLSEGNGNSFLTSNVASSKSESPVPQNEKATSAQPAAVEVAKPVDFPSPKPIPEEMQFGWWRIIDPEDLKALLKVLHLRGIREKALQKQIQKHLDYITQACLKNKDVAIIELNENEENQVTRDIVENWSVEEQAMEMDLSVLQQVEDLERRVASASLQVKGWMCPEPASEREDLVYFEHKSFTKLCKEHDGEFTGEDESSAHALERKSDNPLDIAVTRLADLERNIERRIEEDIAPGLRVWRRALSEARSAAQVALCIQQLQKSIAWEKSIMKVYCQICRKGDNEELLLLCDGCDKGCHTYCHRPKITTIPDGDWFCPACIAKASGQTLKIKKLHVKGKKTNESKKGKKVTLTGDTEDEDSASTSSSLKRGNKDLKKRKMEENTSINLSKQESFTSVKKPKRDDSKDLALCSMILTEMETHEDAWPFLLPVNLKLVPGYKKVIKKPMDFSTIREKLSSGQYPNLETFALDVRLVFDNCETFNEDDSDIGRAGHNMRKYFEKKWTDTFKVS
#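 Multi-concentration screen (max 110 uM) measuring displacement of acetylated histone H3 peptide from BAZ2B by AlphaScreen, using 50 nM protein, 50 nM peptide and 10 ug/mL streptavidin donor plus Ni-chelate acceptor beads.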
# JMJD2A Tudor inh = qHTS Assay for Inhibitors of JMJD2A-Tudor Domain | Lysine-specific demethylase 4A (Homo sapiens), O75164 | AlphaScreen JMJD2A-Tudor / H3K4me3 peptide binding | Potency, µM (doses to about 114 µM), usual class: inhibitors | hit rate 4.4% among 390,000 | AID 504339, 2011; also: nearly all actives have a fitted effect of over 50% in size
# A number is an active result; 0 = inactive; ? = inconclusive; - = no result given; ! = not active in a repeat; [ ] = remark or other dose. Most compounds without a hit are left out; they make up all but 11% or so of the library. Unless noted, calls follow the shape of the dose curve; as a rule, active = well fitted inhibition curve with a large enough effect; inconclusive = small, poorly fitted or top-dose-only effect; inactive = no such curve, though single readings can be large or run the other way.
SMILES,L3MBTL1 block,PI5P4Ka inh,HP1b binding inh,G9a inh,BAZ2B block,JMJD2A Tudor inh
COc1ccc(NC(C)C(=O)N2CCN(Cc3ccccc3)CC2)cc1 (stereo unspecified),-,0,0,?,0,0
CCN(CC(=O)Nc1ccc(OC)cc1)C(=O)c1ccc(NS(=O)(=O)c2ccc(C(C)=O)cc2)cc1,0,0,0,0,0,0
Cc1ccc(CN2CCN(/N=C/c3sccc3C)CC2)c(C)c1,0,0,?,45µM,28µM,22µM
C#CCOCCOCCOCCNc1nc(N2CCN(C(=O)[C@H](Cc3ccc(O)cc3)n3cc([C@@H](N)C(C)CC)nn3)CC2)nc(N2CCN(C(=O)[C@H](CCCCN)n3cc([C@@H](N)CO)nn3)CC2)n1 (stereo partly specified),0,0,0,0[12.7 µM],50.1µM,39.8µM
CC(C)N(C(=O)Cn1cc(S(=O)(=O)Cc2ccc(C(F)(F)F)cc2)c2ccccc21)C(C)C,-,-,0,0,0,0
COc1cc(C(=O)Nc2ccc(N(C)C)cc2)cc(OC)c1OC,0,-,0,45µM,?,?
COc1cc(C(C2C(=O)CC(C)(C)CC2=O)C2C(=O)CC(C)(C)CC2=O)ccc1OC(C)=O,-,0,0,-,-,0
O=C(Nc1nccs1)c1ncc(Cl)c(Cl)c1Cl,-,0,0,45µM,0,0
COc1ccc(NC(=O)CSc2nc3ccc(OC)cc3[nH]2)cc1,-,0,0,0[12.7 µM],0,0
CCCN(C(=O)CSc1n[nH]c(-c2ccc(OC)cc2)n1)c1c(N)n(Cc2ccccc2)c(=O)[nH]c1=O,0,0,0,44.7µM,0,0
Cc1ccc(S(=O)(=O)c2nc(Nc3ccccc3C#N)sc2Cl)cc1,0,0,0,7.9µM,0,0
CC1CC(=O)N(c2ccc(N(C)Cc3ccccc3)c([N+](=O)[O-])c2)C1=O (stereo unspecified),-,0,0,0,11.2µM,0
Cc1c(NC(=O)c2cc(-n3cnnc3)ccc2Cl)cccc1-c1nc2ccccc2o1,0,0,0,2.51µM,0,0
O=C(Nc1cc(-c2nc3cc(Cl)ccc3o2)ccc1Cl)c1cc2ccccc2o1,-,-,0,0,0,0
Cc1ccc(OCc2nnc(SCC(=O)Nc3ccccc3C(C)C)o2)cc1,-,-,0,0,0,0
CCOC(=O)C1CCN(C2=C(NS(=O)(=O)c3ccc(Br)cc3)C(=O)c3ccccc3C2=O)CC1,-,0,7.08µM,8.91µM,5.62µM,7.94µM
O=C(CN1CCCCC1CO)c1ccc(OC(F)F)cc1 (stereo unspecified),0,0,0,56.2µM,0,0
CCCC(=O)C1=C(N(C)c2ccccc2)CC(C)(C)CC1=O,0,0,0,0,0,0
CN1C(=O)NC(c2ccc([N+](=O)[O-])cc2)C2=C1CC(C)(C)CC2=O (stereo unspecified),-,0,0,0,0,0
CCN(Cc1ccccc1)S(=O)(=O)c1ccc(C(=O)N(CCCN(C)C)c2nc3cc(OC)ccc3s2)cc1,0,0,0,45µM,?,?
CC1CCN(c2ccc(/C=C(\C#N)c3nn(-c4ccccc4)c(N)c3C#N)cc2[N+](=O)[O-])CC1,0,0,0,0,0,0
CNS(=O)(=O)c1cc(-c2nn3c(C)nnc3c3ccccc23)ccc1C,-,-,0,0,0,0
CCCCC/C=C\C=C\[C@H](O)CCCCCCCC(=O)O,-,-,-,0,-,-
COc1ccc(C2NC(Cc3ccccc3)(C(=O)O)C3C(=O)N(c4ccccc4OC)C(=O)C23)cc1 (stereo unspecified),-,0,0,50µM,0,0
COc1ccccc1C(C[N+](=O)[O-])c1c(N)n(C)c(=O)n(C)c1=O (stereo unspecified),-,0,0,0,0,0
O=C(CSc1nncs1)Nc1ccc2[nH]c(=O)[nH]c2c1,0,?,0,11µM,0,0
COc1ccc(NC(=O)CSc2nnc3c(n2)[nH]c2ccc(S(=O)(=O)N(C)C)cc23)c(OC)c1,-,-,0,-,-,0
CCOc1ccc(S(=O)(=O)Nc2nc3ccc(OC)cc3s2)cc1,-,0,0,?,0,0

# Screens deposited in PubChem BioAssay by National Center for Advancing Translational Sciences (NCATS).
